Hits are enriched below; roughly 20% of the tested compounds scored in any of these assays.
CHX counter = affects cycloheximide protein synthesis inhibition readout, counter-screen; cell reporter, cycloheximide protein synthesis inhibition counterscreen; max response, %; 12% of 300,000 active; AID 2314; in the data active = max response mostly above about 13%, no sharp cut-off; inactive = mostly below about 14%; note: read at 38.3 µM for the half of the compounds with a filed dose; 0% is about no effect
Pf growth 48h = inhibits P. falciparum growth in the first generation, 48 h. 5.9% of 310,000 active. P. falciparum luciferase growth in erythrocytes, 48 h. Potency, µM (highest dose often 28.7 µM), without a hit: at the highest dose activity change, negative = inhibition, hits mostly inhibitors. AID 504832; note: potency is the fitted concentration of half-maximal effect; % is set by controls: 0 for no effect and ±100 for the full control effect
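Here the parasites carry a stable luciferase gene and grow inside erythrocytes in Albumax-based RPMI medium with compound for one erythrocytic cycle. Activity is scored as loss of luminescent signal.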
Shiga toxin inh = blocks Shiga toxin action in Vero cells; Vero cells, Shiga toxin protein synthesis inhibition reporter; inhibition, % at 38.7 µM; 9.2% of 290,000 active; AID 2315; in the data active = inhibition mostly above about 28%, no sharp cut-off; inactive = mostly below about 43%; note: 0% is about no effect
HCMV antiviral = blocks human cytomegalovirus replication; activity change, negative = inhibition, % at 57.5 µM; HFF cells, HCMV-luciferase reporter, 72 h; active compounds read low; 4.5% of 410,000 active; AID 1259415; in the data active = activity change below about -60%; inconclusive = no clear call, values can overlap the other calls; inactive = above about -39%; note: % is set by controls: 0 for no effect and ±100 for the full control effect
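HFF cells seeded 16 h at 37C, treated with compounds, infected with luciferase-reporter HCMV at MOI 1 PFU/cell; luciferase read at 72 h post infection, normalized to buffer-only and Salinomycin controls.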
Pf growth 96h = P. falciparum growth inhibition at 96 hours; P. falciparum luciferase reporter growth, 96 h; Potency, µM (top dose mostly 28.7 µM), for the others: top-dose activity change, negative = inhibition, actives largely listed as inhibitors; 6.9% of 320,000 active; AID 504834; note: potency is the fitted concentration of half-maximal effect; % is set by controls: 0 for no effect and ±100 for the full control effect
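Cell-based qHTS: luciferase-tagged P. falciparum in erythrocytes (2% hematocrit, 0.05% parasitemia final) incubated with compounds for 96 hours, 37 C, 5% CO2; luciferase detection reagent then added and luminescence measured.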
The depositor's hits bear a star; i = inactive; ? = inconclusive; nt = no result shown; [ ] = dose if it differs, or a comment. Unless noted, calls come from the whole dose curve; as a rule, active = well fitted inhibition curve with a large enough effect; inconclusive = small, poorly fitted or top-dose-only effect, or another doubt; inactive = no such curve, though single readings can be large or run the other way.

SMILES | CHX counter | Pf growth 48h | Shiga toxin inh | HCMV antiviral | Pf growth 96h
O=C(CCNC(=O)c1ccccc1Cl)Nc1ccc2c(c1)OCO2 | 9 | 20% | 11 | 41 | nt
Cc1nc(COc2ccc(C(=O)Nc3ccccc3N3CCOCC3)cc2)cs1 | 9 | -19% | 26* | 6 | ?
Nc1cc(N)nc(SCc2ccccc2)n1 | 41* | 156% | 53* | 89 | 210%
Cc1cc(Br)cc(C)c1OCC(=O)Nc1ccc(S(=O)(=O)Nc2ncccn2)cc1 | nt | nt | nt | 13 | nt
NC(=O)c1cccc(Nc2nc(C(N)COCc3ccccc3)cs2)n1 (stereo unspecified) | nt | nt | nt | -20 | nt
CCOC(=O)N1CCN(Cc2nnc(-c3cccc(Br)c3)o2)CC1 | -2 | 3% | 14 | -1 | 20%
O=c1c2ccccc2n(Cc2ccc(F)cc2)c(=O)n1C1CCCC1 | 1 | ? | -7 | 21 | 13µM*
COc1ccc(CCC(=O)NC2CCCCC2)cc1 | 10 | -16% | -15 | 10 | 15µM*
C#CCOCCOCCOCCNc1nc(N2CCN(C(=O)[C@H]([C@@H](C)CC)n3cc(CCCN=C(N)N)nn3)CC2)nc(N2CCN(C(=O)[C@H]([C@@H](C)CC)n3cc(CCCN=C(N)N)nn3)CC2)n1 | -5 | ? | 19 | nt | 0.93µM*
CC1CCN(c2cc3c(cc2F)c(=O)c(S(=O)(=O)c2cccc(Cl)c2)cn3Cc2ccccc2)CC1 | nt | nt | nt | 51 | nt
CCOC(=O)C1(CCc2ccccc2)CCN(Cc2ccc3c(c2)OCCO3)CC1 | -4 | 2% | 12 | -77* | 10µM*
Cc1cc(N2CCN(c3nc4ccccc4s3)CC2)n2ncnc2n1 | 8 | ? | -4 | -102* | -14%
CN(C)S(=O)(=O)c1cc(C(=O)NCCCn2ccc3ccccc32)ccc1Cl | -2 | nt | -12 | 9 | 4.1µM*
COc1ccccc1NC(=O)NCCCl | -1 | -11% | 10 | 50 | 58%
CC(=O)Nc1ccc2c(=O)n(-c3ccccc3)sc2c1 | nt | nt | nt | -75* | nt
O=C1CN(S(=O)(=O)c2ccc(Cl)cc2C(F)(F)F)CCN1 | -3 | 0% | -3 | -60* | ?
COC(=O)c1c(NC(=O)Cc2ccc(OC)c(S(=O)(=O)N3CCOCC3)c2)sc(C)c1C | nt | 13µM* | nt | -34 | ?
Cc1ccc(C)c(S(=O)(=O)N2CCN(C(=O)[C@H](Cc3ccccc3)NC(=O)c3ccco3)CC2)c1 | nt | nt | nt | -12 | nt
O=C(CSc1nnc(C2CCCCC2)o1)Nc1ccccc1Cl | 15 | 122% | 71* | 19 | -7%
CCOC(=O)c1sc(=S)n(-c2cccc(C(F)(F)F)c2)c1SC | -1 | ? | -9 | -7 | ?
Cc1cccc(CNC(=O)c2sc(=O)n(Cc3ccc(S(C)(=O)=O)cc3)c2C)c1 | nt | nt | nt | -69* | nt
CC(=O)Nc1cc([As](=O)(O)O)ccc1O | 3 | ? | 6 | -10 | 11µM*
O=[N+]([O-])c1ccc(C(c2ccc([N+](=O)[O-])cc2)c2ccc([N+](=O)[O-])cc2)cc1 | nt | nt | nt | -26 | nt
CC(C)CCn1nnnc1C(C(C)C)N1CCC(C(N)=O)CC1 (stereo unspecified) | -3 | 7% | -5 | 11 | 5%
Cc1noc(C)c1C(=O)N(CC(C)C)c1nc2ccccc2s1 | 8 | -26% | 10 | 2 | ?
SMILES | CHX counter | Pf growth 48h | Shiga toxin inh | HCMV antiviral | Pf growth 96h
CCc1nnc(NC(=O)CSc2n[nH]c(-c3ccccc3O)n2)s1 | 6 | 52% | 9 | 15 | -2%
Cc1cc(NC(=O)c2ccc(Cn3nc(C)c(Br)c3C)o2)no1 | -2 | ? | 4 | 50 | 21%
O=C(Nc1ccccc1)n1ccc(-c2ccc(-n3ccnc3)cc2)n1 | 43* | 133% | 40* | -27 | 84%
O=C(Nc1ccc(-c2nc3ccccc3o2)cc1)c1ccc(N2C(=O)C3C4C=CC(C4)C3C2=O)cc1 (stereo unspecified) | 22* | nt | 42* | -18 | 1.9µM*
CCN1CCN(Cc2ccc(NC(=O)c3ccc(C)c(NC(=O)c4ccno4)c3)cc2C(F)(F)F)CC1 | -7 | ? | -10 | -4 | ?
CC(=O)NC(c1cc(Cl)c2cccnc2c1O)C1CC1 (stereo unspecified) | nt | 4.1µM* | nt | -97* | 13µM*
CCOc1cc(N2CCOCC2)c(OCC)cc1NC(=O)Cc1ccccc1OC | 7 | ? | 52 | -61* | 7.4µM*
Cc1ccccc1N1C(=O)c2ccccc2C1Nc1cccnc1 (stereo unspecified) | -6 | nt | -2 | 35 | ?
Cc1cc([N+](=O)[O-])ccc1-c1ccc(/C=N/NC(=O)c2ccc(Br)o2)o1 | -2 | ? | 23 | -89* | ?
CCOc1cc(NC(=S)NC)c(OCC)cc1NC(=O)c1cccs1 | 11 | 37% | 2 | -9 | ?
CCN1CCN(Cc2ccc(NC(=O)c3ccc(C)c(NC(=O)C[C@@H]4NC(=O)[C@H](Cc5ccccc5)NC4=O)c3)cc2C(F)(F)F)CC1 | -6 | ? | 23 | 16 | ?
Cc1ccccc1S(=O)(=O)Cc1ccc(C(=O)NCc2cccnc2)o1 | 2 | -8% | 5 | 6 | 9.3µM*
CN1CCN(CCNC(=O)c2ccc3nc(-c4ccc(F)cc4)c(-c4ccc(F)cc4)nc3c2)CC1 | -5 | 9.3µM* | -10 | -33 | ?
CCOc1ccc(N2C(=O)c3cccnc3C2Nc2ccc(OC)cc2)cc1 (stereo unspecified) | -4 | ? | -11 | -25 | 54%
CC(=O)N1CCN(C2=NC(=O)/C(=C\c3cccs3)S2)CC1 | 5 | -23% | -7 | 13 | -16%
COC(=O)c1ccccc1NC1=C/C(=N\S(=O)(=O)c2cccs2)c2ccccc2C1=O | 28* | nt | 41 | -30 | 0.66µM*
Cc1cc(C(=O)CSc2nc3ccccc3[nH]2)c(C)n1C | 46* | -39% | 54* | -10 | -2%
COc1cccc(Cn2c(=O)n(-c3ccc(Br)cc3F)c(=O)c3sc4ccccc4c32)c1 | nt | nt | nt | 14 | nt
COc1ccc(C(=O)Nc2cnc(NC(=O)c3cccs3)cc2C)cc1 | 46* | -13% | 60 | 18 | ?
Cc1cc(C(=O)N/N=C/c2c[nH]c3ccccc23)c(C)o1 | 27* | 54% | 26 | 1 | 3%
COc1ccc(-n2nnnc2C2c3ccccc3C(=O)N2C2CCN(Cc3ccccc3)CC2)cc1 (stereo unspecified) | nt | nt | nt | -16 | nt
O=C(NC1CCN(Cc2ccc3ccccc3c2)CC1)c1ccccc1 | -4 | 11%[0.00184 µM] | -12 | 29 | ?
CCOC(=O)[C@H]1[C@H]2COc3ccc(C)cc3[C@@H]2N2C(=O)c3cc(OC)c(OC)cc3NC(=O)[C@@]12C | nt | 12µM* | nt | 5 | ?
CCOC(=O)CSc1nc(C)c2cc(OC)ccc2n1 | 46* | 4% | 72* | 14 | nt
CN(C)CCNC(=O)/C=C/c1cn(-c2ccccc2)nc1-c1cc2ccccc2oc1=O | 10 | -16% | -12 | -36 | 8.3µM*
SMILES | CHX counter | Pf growth 48h | Shiga toxin inh | HCMV antiviral | Pf growth 96h
CC(=O)c1cc(C#N)c(SCC(=O)OC(C)(C)C)nc1C | 19* | -19% | 20 | -12 | ?
C/C(CC(=O)Nc1ccc(N(C)C)cc1)=N\NC(=O)C(=O)NCc1ccccc1 | 0 | 25% | -15 | 0 | 4.7µM*
COc1ccccc1N1CCN(C(=O)CNC(=O)c2cn(-c3ccccc3OC)c(=O)c3ccccc23)CC1 | 14* | ? | 26 | -30 | ?
CCN(CC)S(=O)(=O)c1ccc2c(c1)N(CC(=O)N1CCN(c3cccc(OC)c3)CC1)C(=O)CO2 | nt | nt | nt | -6 | nt
CCCN(CC(=O)Nc1ccc(Cl)cc1Cl)C(=O)/C=C/c1cc(OC)ccc1OC | 5 | 15% | -15 | -11 | 6%
COc1cc(OC)cc(-c2c(-c3cccs3)c3cc(-c4ccc(OC)c(OC)c4)ccc3n2C)c1 | nt | 6.6µM* | nt | -32 | ?
CCN1C(=O)c2ccccc2S(=O)c2ccc(C(=O)N3CCN(c4cccc(C)c4)C(C)C3)cc21 (stereo unspecified) | nt | nt | nt | -27 | nt
COc1ccccc1NC(=O)COc1ccccc1C(=O)c1cnn(-c2ccccc2)c1 | 47* | 90% | 24 | 22 | ?
COc1cc(NS(C)(=O)=O)c(OC)cc1NC(=O)c1cccc(F)c1 | -3 | 2% | 21 | -15 | nt
